# KCNH2 3.1 inh – blocks the human KCNH2 3.1 channel isoform; U2OS KCNH2 3.1, thallium flux FluxOr; hits give low values; activity change, % (tested at about 1.8 µM); 0.95% of 340,000 active; AID 720553;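 active = maximum activity change below -70%; inconclusive = maximum activity change from -70% to -50%; inactive = maximum activity change above -50%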;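 note: thallium influx rate constant from kinetic fluorescence after stimulation buffer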
#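 Thallium flux read-out: FluxOr dye with Red40 quencher in HBSS/HEPES, 45 min at RT. Rate constants from kinetic reads were normalized to positive and negative DMSO controls. Cells: U2OS virally expressing the 3.1 isoform.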
# HEK293 tox – cytotoxicity counter-screen for GLP-1 receptor inverse agonists; HEK293 cAMP-luciferase reporter cells, luminescence, 24 h; Potency, µM (series often up to 38.3 µM), most hits filed as inhibitors; 0.13% of 410,000 active;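 note: loss of luciferase light is scored as toxicity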
#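 1536-well qHTS counterscreen of the MLSMR; 200 cells/uL, 12 h pre-incubation, 23 nL cpd, 24 h at 37 deg C 5% CO2, luciferase detection reagent, 12 min RT, luminescence. Inhibition = undesired.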
# KCNH2 WT inh – blocks the wildtype human KCNH2 potassium channel | activity change, % at 1.84 µM | 0.37% of 340,000 active | U2OS, BacMam KCNH2, thallium flux FluxOr; hits give low values | AID 720551;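 active = maximum activity change below -70%; inconclusive = maximum activity change between -70% and -50%; inactive = maximum activity change above -50%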
#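 U2OS cells were transduced with wild-type KCNH2 virus (2.03 x 10^8 / mL) for 4 h at room temperature, then cultured overnight at 37 C. Thallium flux was read with FluxOr dye. Rate constants were normalized to DMSO controls.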
# GLP1R inv ag – GLP-1 receptor (human) inverse agonism. P43220. HEK293 GLP-1R CRE-luciferase, luminescence, 24 h; GLP-1R form is constitutively active. Potency, µM (titrated, usually from 38.3 µM), most hits filed as inhibitors. 1.6% of 410,000 active; note: nearly all actives have a fitted effect of over 55% in size
# Target sequence (P43220 whole entry, looked up): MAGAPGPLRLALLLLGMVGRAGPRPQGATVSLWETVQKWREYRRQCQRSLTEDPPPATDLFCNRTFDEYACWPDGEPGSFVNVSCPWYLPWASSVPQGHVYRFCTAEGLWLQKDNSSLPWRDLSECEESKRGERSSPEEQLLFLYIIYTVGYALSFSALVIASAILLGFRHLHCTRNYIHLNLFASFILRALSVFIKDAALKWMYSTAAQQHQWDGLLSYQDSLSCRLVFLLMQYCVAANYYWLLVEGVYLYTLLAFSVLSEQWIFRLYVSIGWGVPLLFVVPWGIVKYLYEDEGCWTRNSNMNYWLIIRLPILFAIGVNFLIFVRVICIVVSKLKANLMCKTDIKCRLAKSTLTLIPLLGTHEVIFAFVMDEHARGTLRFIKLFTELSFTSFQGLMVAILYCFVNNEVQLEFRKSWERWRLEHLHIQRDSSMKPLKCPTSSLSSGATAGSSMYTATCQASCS
#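 Assay principle: reduced luminescence from a cAMP-responsive reporter in HEK293 cells co-expressing a constitutively active GLP-1R. Conditions: 24 hr compound incubation, 37 deg C, 5% CO2.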
# GLS inhibitor – glutaminase GLS (human) inhibition. GLS enzymatic activity, qHTS titration. 0.21% of 410,000 active. Potency, µM (titrated, usually from 45.5 µM), hits mostly inhibitors. AID 624170. O94925
#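 hKGA in 45 mM KH2PO4 (pH 8.2), 0.02% Tween-20 with compound, then 1mM L-Glutamine (stock as added) plus glutamate oxidase/HRP/Amplex red coupling mix. Fluorescence read initially and after 30 min at RT; signal change reflects glutamate formation.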
# GLP1R ag – GLP-1 receptor (human) agonism; Potency, µM (highest dose often 45.6 µM), usual class: activators; HEK293 GLP-1R CRE-luciferase, luminescence, 4-6 h; cells express a hypersensitive GLP-1R form; P43220; AID 624172; 0.007% of 380,000 active
# Numbers stand for hits; – = inactive; ? = inconclusive; · = no result given. The list is not random: actives were taken first. Their share in the collection is about 2.8%. Unless noted, calls come from the whole dose curve; as a rule, active = well fitted curve in the direction sought with a large enough effect; inconclusive = small, poorly fitted or top-dose-only effect, or another doubt; inactive = no such curve, though single readings can be large; an effect the other way counts as inactive or inconclusive.
SMILES,KCNH2 3.1 inh,HEK293 tox,KCNH2 WT inh,GLP1R inv ag,GLS inhibitor,GLP1R ag
Cc1cn(C)c(CC(=O)Nc2cccc(Cl)c2C)c1C(=O)O,·,–,·,–,–,·
CCN1C(=O)[C@H]2[C@@H](c3ccc(-c4ccc5c(c4)OCO5)c(OC)c3)N[C@@](Cc3ccccc3)(C(=O)OC)[C@H]2C1=O,-111,–,–,?,–,–
CCOc1cc(CNCC(C)C)c(Cl)cc1OCC(=O)Nc1ccccc1,–,–,–,11µM,–,–
COc1cc(CNCCSc2nnnn2C)ccc1OCc1ccc(C)cc1,·,–,·,–,–,·
O=C(Nc1cnn(Cc2ccc(F)cc2)c1)C(c1ccccc1)c1ccccc1,–,–,–,4.47µM,–,–
Oc1ccc(/C=N/Nc2ccccc2)cc1,–,–,–,?,–,–
CCCC(CCC)C(=O)Nc1ccc2c(c1)N(C(=O)CN1CCN(C)CC1)c1ccccc1CC2,–,?,–,7.9µM,–,–
CC(C)CCNC(=O)c1onc(CSc2ccccc2)c1C(=O)NCCC(C)C,–,–,–,4µM,–,–
Cc1ccccc1CSc1nc2c(sc3ccccc32)c(=O)n1CCCC(=O)NCCCOC(C)C,·,–,·,–,–,·
N#Cc1ccccc1Cn1cc(C#N)c2ccccc21,–,–,–,?,–,–
CCCN1C(=O)C(O)(CC(=O)c2ccc(OC)c(OC)c2)c2ccccc21 (centres undefined),·,–,·,–,–,·
Cc1cc(C)c(S(=O)(=O)c2c(C)cccc2C)c(Cl)n1,–,–,–,–,11µM,–
O=C(Nc1ccc(C(=O)N2CCN(c3ccncc3)CC2)cc1)c1ccc(Br)o1,·,–,·,–,–,–
N=c1n(CCN2CCCC2)c2ccccc2n1CC(O)c1ccc(Cl)c(Cl)c1 (centres undefined),-84,?,·,?,–,–
CCOC(=O)COc1ccc(Br)cc1/C=C/c1[nH]c(=O)[nH]c(=O)c1[N+](=O)[O-],–,?,–,10µM,–,–
Cc1cccc(Cn2cnc3c(cnn3-c3ccc(Cl)cc3)c2=O)c1,·,–,·,–,–,·
NCc1csc(Nc2ncccn2)n1,·,–,·,–,–,–
Cc1cc(NCCCN)nc(-c2ccccc2O)n1,–,–,–,10µM,–,–
O=C(Cn1sc2ccccc2c1=O)Nc1ccc(Br)cc1,–,–,–,–,7.1µM,–
CSCc1nc2scc(-c3ccccc3)c2c(=O)[nH]1,-92,–,–,–,–,–
CC(C)=CCC/C(C)=C/CC/C(C)=C/CCC(=O)OC/C=C(\C)CCC=C(C)C,·,·,·,·,–,–
Cc1ccc(CSc2nnc(NC(=O)C3=COCCO3)s2)cc1,–,–,–,–,–,–
O=C(COc1ccc(Cl)cc1Cl)N/N=C/c1ccc(OC2OC(CO)C(O)C(O)C2O)cc1 (centres undefined),-157,–,-151,–,–,–
CN(Cc1ccc(Cl)cc1)C(=O)CNC(=O)C12CC3CC(CC(C3)C1)C2,–,–,–,8.9µM,–,–
Cc1ccc(NC(=O)C(=O)NCCN2CCN(Cc3ccc([N+](=O)[O-])cc3)CC2)cc1,-108,–,-82,–,–,–
SMILES,KCNH2 3.1 inh,HEK293 tox,KCNH2 WT inh,GLP1R inv ag,GLS inhibitor,GLP1R ag
Cc1cc([N+](=O)[O-])cc2ncccc12,·,–,–,–,–,–
COc1ccc2c(c1)c1c(c(=O)n(-c3cccc(C)c3)c(=O)n1CC(=O)NCC1CCCO1)n2C (centres undefined),·,–,·,–,–,–
CCc1ccc(S(=O)(=O)c2c(C(=O)c3ccc(C)c(C)c3)cnc3ccccc23)cc1,·,–,·,?,–,·
O=C(Nc1ccc(C(F)(F)F)cc1)C1CCCN(S(=O)(=O)c2cccc3cccnc23)C1 (centres undefined),·,–,·,?,–,·
COc1cc(CNC(=O)c2ccc3c(c2)N(C)C(=O)C2CCCCN32)cc(OC)c1OC (centres undefined),·,–,·,–,–,·
CCc1ccccc1NC(=O)c1cc(S(=O)(=O)N(CC)c2ccccc2)ccc1F,·,–,·,11µM,–,·

# From PubChem BioAssay
